We go through seven compounds from PubChem BioAssay (NCI).

What all share (experiment): NCI-60 one-dose screen, 48 h (100 = growth as untreated, 0 = no growth, -100 = all killed)
What all share (conditions): 10 µM unless noted

Experiment [1] deals with SR leukemia.
Experiment [2] has as its system RPMI-8226 leukemia.
For experiment [3], the system named is OVCAR-8 ovarian.
Experiment [4] deals with OVCAR-5 ovarian.
In experiment [5] the test system is OVCAR-4 ovarian.
The subject of experiment [6] is SK-OV-3 ovarian.
In experiment [7] the test system is OVCAR-3 ovarian.
In experiment [8] the test system is HS 578T breast.
The subject of experiment [9] is NCI/ADR-RES ovarian.
The subject of experiment [10] is T-47D breast.
In experiment [11] the test system is BT-549 breast.
Experiment [12] relates to MDA-MB-435 melanoma.
Experiment [13] deals with SW-620 colon.
Experiment [14] relates to MCF7 breast.
Experiment [15] deals with HCT-116 colon.
For experiment [16], the system named is HCC-2998 colon.
Experiment [17] concerns KM12 colon.
Experiment [18] has as its system IGROV1 ovarian.

About 83,000 compounds went through this panel and 20% of them were active in at least one assay; those are over-represented in the sample as a whole.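 Growth was measured after 48 h exposure to one concentration of compound in 96-well plates. Values under 10 count as active.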 Unmarked numbers belong to inactive results. The source made the active and inactive calls.

In the case of `CCCCCCCCOC(=O)CC[C@@H](C)[C@H]1CC[C@H]2[C@@H]3[C@H](OC(=O)CCN)C[C@@H]4C[C@H](OC(=O)CCN)CC[C@]4(C)[C@H]3C[C@H](OC(=O)CCN)[C@]12C`, the growth in experiment [1] is -12.9% (active); in experiment [2], 77.8%; in [3], 69.5%; in experiment [4], 92.1%; in experiment [5], 75.7%; in experiment [6] it was 90.9%. The growth in experiment [7] is 108%; in experiment [8], 79.5%; in [9] it was 101%; in [10], 88.8%; in experiment [11], 124%; in experiment [12], 74.1%. The growth in experiment [13] is 20%; in experiment [14], 10.8%; in experiment [15], 49.3%; in experiment [16] it was 84.2%; in [17], 77.8%.

With `CCCCCCCCCc1cc(CN2CCCCC2)c(O)c(CN2CCCCC2)c1`, the growth in experiment [1] was 7.18% (active); in experiment [2], 23.7%; in experiment [3], 76.6%; in [4], 59.8%; in experiment [5], 41.3%; in [6], 78.3%. For the same compound, the growth in experiment [7] is 41.9%; in experiment [8], 72.7%; in [9] it was 58.3%; in experiment [10], 19.8%; in [11], 70.1%; in experiment [12] it was 78.4%. The growth in experiment [13] was 69.8%; in experiment [14], 44%; in [15], 39.1%; in experiment [16], 68.2%; in [17], 50.6%.

Regarding `COc1cc(C2CC(=O)c3c(C)nn(-c4nc5ccccc5[nH]4)c3C2)cc(OC)c1OC` (centres undefined), the growth in experiment [1] was 87.7%; in [2], 92.1%; in experiment [3], 25.7%; in [4], 90.4%; in [5], -35.4% (active); in experiment [6] it was 17.9%. For the same compound, the growth is 67.2% in [7]; 43.1% in experiment [8]; 64.9% in [9]; 60% in [10]; 77.7% in [11]; 99.8% in experiment [12]. In addition, the growth in experiment [13] is 99.6%; in experiment [14], 76.4%; in [15] it was 68.7%; in [16], 82.4%; in experiment [17], 102%.

Take `CC(=O)OC1Oc2cc(C)c(C)cc2-c2oc(=O)c(-c3cc4ccc(N(C)C)cc4oc3=O)cc21` (centres undefined): the growth in experiment [1] is -41.6% (active); in experiment [2], 29.4%; in [3], 75.9%; in experiment [4], 86.4%; in experiment [5] it was 89.8%; in experiment [6] it was 78.2%. Besides, the growth in experiment [7] was 94.1%; in [8] it was 112%; in [9], 64.7%; in experiment [10], 26.3%; in experiment [11], 59.3%; in experiment [12] it was 72.6%. Moreover, the growth was 104% in [13]; 78.6% in [14]; 48.3% in experiment [15]; 106% in experiment [16]; 94.5% in experiment [17].

In the case of `O=[N+]([O-])c1cccc(-c2nc3sccn3c2-c2ccnc(NCCCNS(=O)(=O)c3ccc(Br)cc3)n2)c1`, the growth was 51.8% in experiment [1]; 9.86% (active) in experiment [2]; 28.2% in [3]; 114% in experiment [4]; 32.7% in experiment [5]; 92.5% in experiment [6]. Besides, the growth in experiment [7] was 51.2%; in [8], 87.7%; in experiment [9], 23.1%; in experiment [10], 1.8% (active); in experiment [11], 38%; in [12], 46.6%. Moreover, the growth was 98.1% in [13]; 34% in experiment [14]; 56.9% in experiment [15]; 102% in [16]; 40.5% in experiment [17].

`CCN(CC)c1ccc(/C=C/C2=[N+](C)c3ccccc3C2(C)C)cc1`: the growth was 28.1% in experiment [1]; -20.9% (active) in [2]; 24.7% in experiment [3]; 34.7% in [4]; 40.6% in [5]; -0.178% (active) in experiment [6]. Further, the growth was 5.97% (active) in experiment [7]; 27% in experiment [8]; 84.8% in experiment [9]; 14% in experiment [10]; 0.697% (active) in [11]; -1.89% (active) in [12]. Besides, the growth was 15.4% in [13]; 4.72% (active) in [14]; 13.1% in experiment [15]; 24.1% in experiment [16]; -28% (active) in [17].

With `CCOC(=O)c1c2c(n3ccc(NC(=O)CCN4CCCCC4)cc13)C(=O)c1ncccc1C2=O`, the growth in [1] is -46.6% (active); in experiment [2], -6.64% (active); in [3] it was -27% (active); in experiment [4] it was -58.9% (active); in experiment [5] it was -13.5% (active); in experiment [18], 35.1%. For the same compound, the growth in experiment [7] was -10.9% (active); in experiment [8] it was 40.2%; in experiment [9] it was 36.8%; in [10], 44.6%; in [11] it was 58.5%; in [12], -61.8% (active). Moreover, the growth in [13] was -20.2% (active); in experiment [14], -61.1% (active); in [15], -61.1% (active); in experiment [16], -66% (active); in experiment [17], -75.6% (active).
